Laboratory results as given in PubChem BioAssay (EPA / NIEHS).
Results filed as inconclusive are left out. The source made the active and inactive calls. The calls were made as follows: active = hit-call score of the fitted dose curve at least 0.9, where 1 is the maximum; inconclusive = response in the unintended direction; inactive = score below 0.9.

Assays:
[1] = biological target: Estrogen receptor beta (Homo sapiens) (UniProt Q92731); test: OT_ER_ERbERb_0480: Odyssey Thera (OT) 8-hour HEK293T Protein-Complementation Assay for Estrogen Receptor-beta/-beta Homodimer (AID 2283357);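 also: active means signal gain over DMSO baseline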
In short: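 Fluorescence gain from complemented reporter fragments on ER-beta LBD homodimer in HEK293T was quantified against DMSO controls after 8 h treatment, fixation in 4% formaldehyde and Draq5 staining.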

[2] = biological target: Estrogen receptor (Homo sapiens) (UniProt P03372); test: OT_ER_ERaERa_0480: Odyssey Thera (OT) 8-hour HEK293T Protein-Complementation Assay for Estrogen Receptor-alpha/-alpha Homodimer (AID 2283351);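 also: rise in fluorescence from reassembled reporter fragments on ERα LBD homodimer in nucleus or whole cell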
In short: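 Cells were treated for 8 hours, then imaged on a laser scanning plate cytometer. Complementation of reporter fragments fused to the human ERα ligand-binding domain (residues 310-547) in HEK293T gave fluorescence, and gain of signal over vehicle was fitted.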

[3] = biological target: T1, Estrogen receptor (Homo sapiens) + Estrogen receptor beta (Homo sapiens) (UniProt P03372+Q92731); test: OT_ER_ERaERb_0480: Odyssey Thera (OT) 8-hour HEK293T Protein-Complementation Assay for Estrogen Receptor-alpha/-beta Heterodimer (AID 2283352)
In short: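 Fluorescence intensity readout from a protein-fragment complementation reporter in HEK293T; ER-alpha/ER-beta LBD heterodimer. Dosing 8 h. Gain-of-signal fit relative to DMSO negative control; laser scanning cytometry of whole-well cell population.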

[4] = biological target: Androgen Receptor/SRC-1 Co-activator, AR (gene 367) (UniProt P10275); test: OT_AR_ARSRC1_0960: Odyssey Thera (OT) 16-hour HEK293T Protein-Complementation Assay for Androgen Receptor/SRC-1 Co-activator (AID 2283353);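 also: actives raise the signal above DMSO so potency reflects increased AR and SRC-1 complex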
In short: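 Stable HEK293T line carries AR and SRC-1 each linked to a Venus fragment; chemicals are applied for 16 h, cells imaged at two wavelengths, and the 488 nm nucleus/cytoplasm ratio is taken as the signal, rising relative to DMSO.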

[5] = biological target: Androgen Receptor/SRC-1 Co-activator, AR (gene 367) (UniProt P10275); test: OT_AR_ARSRC1_0480: Odyssey Thera (OT) 8-hour HEK293T Protein-Complementation Assay for Androgen Receptor/SRC-1 Co-activator (AID 2283354);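 also: hits raise the complementation signal above DMSO so AC50 marks enhancers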
In short: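 After 8 h dosing, stably expressing HEK293T cells with split-Venus AR/SRC-1 fusions were imaged (488, 635nm). The 488nm N/C ratio per image gave the endpoint, analysed in the positive direction against DMSO.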

[6] = biological target: T1, Estrogen receptor (Homo sapiens) + Estrogen receptor beta (Homo sapiens); test: OT_ER_ERaERb_1440: Odyssey Thera (OT) 24-hour HEK293T Protein-Complementation Assay for Estrogen Receptor-alpha/-beta Homodimer (AID 2283356);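 also: heteromer of ER alpha and ER beta binding domains; hits raise reporter fluorescence and both agonists and antagonists give an increase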
In short: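 Readout: mean fluorescence intensity in nucleus (agonists) or nucleus plus cytoplasm (antagonists), read by laser scanning cytometer after 24 h compound exposure of HEK293T cells carrying ERα/ERβ LBD fragment-complementation constructs; DMSO baseline.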

[7] = biological target: human Peroxisome Proliferator-activated Receptor alpha (PPARa), PPARA (gene 5465) (UniProt Q07869); test: NVS_NR_hPPARa: NovaScreen (NVS) Nuclear Receptor Binding Assay for human Peroxisome Proliferator-activated Receptor alpha (PPARa) (AID 2283359);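 also: activity means loss of TR-FRET signal versus DMSO baseline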
In short: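 One-hour incubation, cell-free extracted protein, TR-FRET binding readout; signal loss vs DMSO scored. Screen: 25 uM duplicates, confirmatory dose series for actives.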

PGR (gene 5241) = PGR (gene 5241) (UniProt P06401); test: NVS_NR_hPR: NovaScreen (NVS) Nuclear Receptor Binding Assay for human Progestron Receptor (PR) (AID 2283360);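 also: active means loss of bound radioligand signal versus DMSO baseline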
Protocol: NVS_NR_hPR is a biochemical, single-readout assay that uses extracted gene-proteins from T47D in a cell-free assay. Measurements were taken 18 hours after chemical dosing in a 96-well plate.NVS_NR_hPR is one of one assay component(s) measured or calculated from the NVS_NR_hPR assay. It is designed to make measurements of radioligand binding, a form of binding reporter, as detected with scintillation counting signals by Lysate-based radiodetection technology.Data from the assay component NVS_NR_hPR was analyzed into 1 assay endpoint. This assay endpoint, NVS_NR_hPR, was analyzed in the positive analysis fitting direction relative to DMSO as the negative control and baseline of activity. Using a type of binding reporter, loss-of-signal activity can be used to understand changes in the binding as they relate to the gene PGR. Furthermore, this assay endpoint can be referred to as a primary readout, because the performed assay has only produced 1 assay endpoint. To generalize the intended target to other relatable targets, this assay endpoint is annotated to the nuclear receptor intended target family, where the subfamily is steroidal.
Binding assays used specific radioligands (tritiated, iodinated) with non-radioactive competitive displacement ligands in agonist or antagonist protocols (as indicated) and various reference compounds and inhibitors to titrate specific binding to receptors and transporters. Most enzyme assays (CYPs, kinases, phosphatases, proteases, HDACs) used recombinant protein and specific substrates (fluorescence mostly, some colorimetric and radioactive) and inhibitors, followed by a biochemical separation of substrate and product. All assays for the biochemical HTS were initially run in duplicate at a single concentration (10 uM for CYP450 assays and 25 uM for all others). […] Each assay was run with positive and negative controls, and concurrent controls on every plate. The follow-up (secondary) screen tested active chemical-pairs in concentration series, as well as a few additional assays not tested in the primary screen, some selected negative inactives, and several cases re-run in the concentration series for confirmatory purposes.

[8] = biological target: Retinoic acid receptor alpha (Homo sapiens) (UniProt P10276); test: NVS_NR_hRAR_Antagonist: NovaScreen (NVS) Nuclear Receptor Binding Assay for human Retinoic Acid Alpha Receptor Antagonism (RAR) (AID 2283358)
In short: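 Chemicals were first tested in duplicate at 25 uM, then actives in concentration series, in a cell-free TR-FRET antagonist binding format. Measurements were taken 2 hours after dosing and loss of signal was evaluated against DMSO controls.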

[9] = biological target: rat Mineralocorticoid Receptor (MR), Nr3c2 (gene 25672) (UniProt P22199); test: NVS_NR_rMR: NovaScreen (NVS) Nuclear Receptor Binding Assay for rat Mineralocorticoid Receptor (MR) (AID 2283355)
In short: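 Single-concentration duplicate screen (25 uM) of radioligand binding in adrenalectomized rat brain supernatant; scintillation detection 24 h after dosing. Positive and negative controls ran on each plate, and confirmed actives went to concentration-response.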

Androgen Receptor/SRC-1 Co-activator, AR (gene 367), sequence (P10275 whole entry, looked up, the tested form may be a part): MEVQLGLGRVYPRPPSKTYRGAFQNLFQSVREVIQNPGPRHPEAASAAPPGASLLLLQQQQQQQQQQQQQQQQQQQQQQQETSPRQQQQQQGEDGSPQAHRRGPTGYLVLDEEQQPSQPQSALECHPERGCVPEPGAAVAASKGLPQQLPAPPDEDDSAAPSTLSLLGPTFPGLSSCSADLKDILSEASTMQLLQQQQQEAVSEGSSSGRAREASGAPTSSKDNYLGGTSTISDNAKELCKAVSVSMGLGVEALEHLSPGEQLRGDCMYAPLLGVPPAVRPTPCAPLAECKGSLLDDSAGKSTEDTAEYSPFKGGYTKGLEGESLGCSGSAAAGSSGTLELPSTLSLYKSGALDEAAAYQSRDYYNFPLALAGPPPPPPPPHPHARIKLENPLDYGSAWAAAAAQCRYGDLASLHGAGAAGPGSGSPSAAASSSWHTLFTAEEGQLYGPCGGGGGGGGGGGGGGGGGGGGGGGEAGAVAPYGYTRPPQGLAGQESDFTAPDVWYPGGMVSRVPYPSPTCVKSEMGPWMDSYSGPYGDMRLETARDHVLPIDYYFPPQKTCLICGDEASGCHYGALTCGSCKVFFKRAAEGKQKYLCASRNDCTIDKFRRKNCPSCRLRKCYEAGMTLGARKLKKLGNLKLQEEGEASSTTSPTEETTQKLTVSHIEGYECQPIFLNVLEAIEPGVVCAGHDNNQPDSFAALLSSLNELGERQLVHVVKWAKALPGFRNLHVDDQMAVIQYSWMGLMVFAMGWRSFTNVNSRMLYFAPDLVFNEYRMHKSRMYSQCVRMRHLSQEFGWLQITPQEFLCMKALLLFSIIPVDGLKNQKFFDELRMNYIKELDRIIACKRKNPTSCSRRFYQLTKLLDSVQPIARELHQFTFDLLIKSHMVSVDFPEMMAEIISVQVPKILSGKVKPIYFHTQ
human Peroxisome Proliferator-activated Receptor alpha (PPARa), PPARA (gene 5465), sequence (Q07869 whole entry, looked up): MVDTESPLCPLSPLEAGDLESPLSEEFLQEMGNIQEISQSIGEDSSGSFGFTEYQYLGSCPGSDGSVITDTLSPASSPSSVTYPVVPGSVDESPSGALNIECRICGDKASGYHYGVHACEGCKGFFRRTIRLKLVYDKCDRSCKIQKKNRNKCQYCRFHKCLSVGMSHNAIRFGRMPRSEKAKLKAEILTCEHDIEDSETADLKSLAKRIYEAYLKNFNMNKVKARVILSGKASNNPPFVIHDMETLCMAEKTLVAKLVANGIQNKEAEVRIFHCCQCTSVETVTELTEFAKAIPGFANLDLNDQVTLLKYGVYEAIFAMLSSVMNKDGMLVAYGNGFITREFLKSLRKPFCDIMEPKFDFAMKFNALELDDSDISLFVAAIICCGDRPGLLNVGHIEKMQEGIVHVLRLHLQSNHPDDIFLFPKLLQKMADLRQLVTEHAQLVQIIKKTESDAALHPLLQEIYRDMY
Estrogen receptor (Homo sapiens), sequence (P03372 whole entry, looked up, the tested form may be a part): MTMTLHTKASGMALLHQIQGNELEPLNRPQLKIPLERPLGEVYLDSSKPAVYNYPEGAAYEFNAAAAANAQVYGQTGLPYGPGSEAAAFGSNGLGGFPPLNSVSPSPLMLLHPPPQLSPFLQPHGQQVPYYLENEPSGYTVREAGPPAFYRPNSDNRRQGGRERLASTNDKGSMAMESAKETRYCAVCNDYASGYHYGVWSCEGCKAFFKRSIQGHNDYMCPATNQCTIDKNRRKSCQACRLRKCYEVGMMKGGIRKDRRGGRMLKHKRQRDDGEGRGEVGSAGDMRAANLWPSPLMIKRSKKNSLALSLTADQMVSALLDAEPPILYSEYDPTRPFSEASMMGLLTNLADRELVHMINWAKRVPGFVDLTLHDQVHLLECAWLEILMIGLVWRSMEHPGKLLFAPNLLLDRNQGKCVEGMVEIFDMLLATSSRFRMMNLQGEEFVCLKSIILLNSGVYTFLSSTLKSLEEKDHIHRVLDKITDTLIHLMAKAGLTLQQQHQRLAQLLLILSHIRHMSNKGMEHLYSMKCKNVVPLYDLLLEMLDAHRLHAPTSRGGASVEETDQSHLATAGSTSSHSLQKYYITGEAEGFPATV
T1 sequence (P03372 whole entry, looked up, the tested form may be a part): as above
T1 sequence (Q92731 whole entry, looked up, the tested form may be a part): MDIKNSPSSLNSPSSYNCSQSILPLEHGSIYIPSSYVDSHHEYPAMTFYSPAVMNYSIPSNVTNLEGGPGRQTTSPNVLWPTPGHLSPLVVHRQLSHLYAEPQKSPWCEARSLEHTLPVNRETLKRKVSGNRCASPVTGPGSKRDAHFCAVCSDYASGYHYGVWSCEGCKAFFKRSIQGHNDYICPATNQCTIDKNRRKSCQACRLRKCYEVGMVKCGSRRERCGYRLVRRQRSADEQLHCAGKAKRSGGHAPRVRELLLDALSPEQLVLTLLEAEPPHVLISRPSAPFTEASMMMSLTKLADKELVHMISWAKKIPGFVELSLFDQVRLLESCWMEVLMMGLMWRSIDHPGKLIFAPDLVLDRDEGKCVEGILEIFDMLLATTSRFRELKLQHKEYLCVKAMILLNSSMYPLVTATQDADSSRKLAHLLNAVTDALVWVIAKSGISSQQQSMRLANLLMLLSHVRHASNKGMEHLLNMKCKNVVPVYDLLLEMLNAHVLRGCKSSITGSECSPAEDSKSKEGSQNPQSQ
Estrogen receptor beta (Homo sapiens), sequence (Q92731 whole entry, looked up, the tested form may be a part): as above
PGR (gene 5241), sequence (P06401 whole entry, looked up): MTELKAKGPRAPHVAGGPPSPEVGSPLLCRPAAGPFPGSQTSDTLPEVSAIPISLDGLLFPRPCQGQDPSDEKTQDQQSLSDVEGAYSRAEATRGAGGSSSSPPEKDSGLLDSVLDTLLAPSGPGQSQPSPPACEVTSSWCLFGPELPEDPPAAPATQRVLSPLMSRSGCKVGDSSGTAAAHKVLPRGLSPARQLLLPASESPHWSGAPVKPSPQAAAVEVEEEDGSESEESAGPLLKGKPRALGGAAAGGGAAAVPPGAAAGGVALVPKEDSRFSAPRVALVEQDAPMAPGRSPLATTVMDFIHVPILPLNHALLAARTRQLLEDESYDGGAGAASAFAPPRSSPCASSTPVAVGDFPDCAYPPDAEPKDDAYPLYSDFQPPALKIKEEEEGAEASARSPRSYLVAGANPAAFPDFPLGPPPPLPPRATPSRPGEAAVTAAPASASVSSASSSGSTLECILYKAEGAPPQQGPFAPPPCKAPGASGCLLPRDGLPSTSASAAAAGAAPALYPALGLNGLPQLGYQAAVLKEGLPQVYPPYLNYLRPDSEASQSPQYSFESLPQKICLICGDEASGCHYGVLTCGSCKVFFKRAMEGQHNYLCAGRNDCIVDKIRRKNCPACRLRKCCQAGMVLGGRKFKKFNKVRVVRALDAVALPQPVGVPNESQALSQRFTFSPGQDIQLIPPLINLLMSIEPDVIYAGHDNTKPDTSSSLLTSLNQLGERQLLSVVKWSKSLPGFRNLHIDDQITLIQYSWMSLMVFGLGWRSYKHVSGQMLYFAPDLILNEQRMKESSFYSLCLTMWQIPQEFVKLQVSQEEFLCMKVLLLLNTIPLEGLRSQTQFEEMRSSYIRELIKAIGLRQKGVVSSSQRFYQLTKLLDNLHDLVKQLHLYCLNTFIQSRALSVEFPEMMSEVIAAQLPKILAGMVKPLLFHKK
Retinoic acid receptor alpha (Homo sapiens), sequence (P10276 whole entry, looked up): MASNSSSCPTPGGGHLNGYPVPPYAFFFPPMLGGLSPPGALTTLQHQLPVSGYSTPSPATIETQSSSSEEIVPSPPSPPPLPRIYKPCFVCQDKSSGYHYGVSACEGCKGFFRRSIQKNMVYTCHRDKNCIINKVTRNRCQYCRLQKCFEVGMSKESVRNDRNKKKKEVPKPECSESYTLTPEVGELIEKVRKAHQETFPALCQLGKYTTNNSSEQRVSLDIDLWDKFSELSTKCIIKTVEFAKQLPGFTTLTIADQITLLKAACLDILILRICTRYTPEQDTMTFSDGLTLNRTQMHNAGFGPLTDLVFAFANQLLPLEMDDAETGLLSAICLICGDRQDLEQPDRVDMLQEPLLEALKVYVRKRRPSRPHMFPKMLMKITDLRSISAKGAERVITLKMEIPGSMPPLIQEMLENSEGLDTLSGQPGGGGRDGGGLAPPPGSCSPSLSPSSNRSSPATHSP
rat Mineralocorticoid Receptor (MR), Nr3c2 (gene 25672), sequence (P22199 whole entry, looked up): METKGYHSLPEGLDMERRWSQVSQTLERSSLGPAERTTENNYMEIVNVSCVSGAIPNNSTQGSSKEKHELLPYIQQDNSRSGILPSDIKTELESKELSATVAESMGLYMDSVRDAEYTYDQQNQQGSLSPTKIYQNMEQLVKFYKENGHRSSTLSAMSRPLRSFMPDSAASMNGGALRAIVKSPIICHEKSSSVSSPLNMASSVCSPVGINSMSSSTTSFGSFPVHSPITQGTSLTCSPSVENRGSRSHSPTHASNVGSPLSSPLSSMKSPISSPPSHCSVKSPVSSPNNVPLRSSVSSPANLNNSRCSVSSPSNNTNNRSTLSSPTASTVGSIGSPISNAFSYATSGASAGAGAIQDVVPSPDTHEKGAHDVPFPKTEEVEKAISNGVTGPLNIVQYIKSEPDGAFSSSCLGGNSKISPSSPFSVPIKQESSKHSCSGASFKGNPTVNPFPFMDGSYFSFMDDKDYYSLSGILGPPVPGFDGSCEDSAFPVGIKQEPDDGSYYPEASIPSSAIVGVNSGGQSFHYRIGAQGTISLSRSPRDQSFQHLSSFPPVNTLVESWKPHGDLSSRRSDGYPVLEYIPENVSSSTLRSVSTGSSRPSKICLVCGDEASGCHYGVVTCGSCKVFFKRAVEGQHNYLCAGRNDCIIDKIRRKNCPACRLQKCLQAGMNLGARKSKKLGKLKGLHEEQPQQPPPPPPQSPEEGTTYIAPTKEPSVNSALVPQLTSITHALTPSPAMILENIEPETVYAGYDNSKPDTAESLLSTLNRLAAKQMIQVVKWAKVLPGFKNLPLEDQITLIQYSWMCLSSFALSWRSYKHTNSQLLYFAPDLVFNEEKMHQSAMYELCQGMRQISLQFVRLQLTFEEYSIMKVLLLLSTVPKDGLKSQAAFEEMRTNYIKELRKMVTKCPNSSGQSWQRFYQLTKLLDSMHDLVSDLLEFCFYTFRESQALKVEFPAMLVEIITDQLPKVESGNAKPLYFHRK

## NS(=O)(=O)O
[1]
  outcome: inactive

## O=S(=O)(O)c1ccccc1
[1]
  outcome: inactive

## CCCCCCC(C)(C)C(=O)O
[2]
  outcome: inactive
[3]
  outcome: inactive
[4]
  outcome: inactive
[5]
  outcome: inactive
[6]
  outcome: inactive
[1]
  outcome: inactive

## NC(=NCCCCCCN=C(N)/N=C(\N)Nc1ccc(Cl)cc1)/N=C(\N)Nc1ccc(Cl)cc1
[2]
  outcome: inactive
[4]
  AC50: 9.58 µM (active)
[5]
  outcome: inactive
[7]
  AC50: 0.178 µM (active)

## CCCCc1oc2ccccc2c1C(=O)c1cc(I)c(OCCN(CC)CC)c(I)c1
[2]
  outcome: inactive
[3]
  outcome: inactive
[1]
  outcome: inactive

## CCCCCCCCCCCCCCC
[1]
  outcome: inactive
PGR (gene 5241)
  outcome: inactive

## Cc1cc(C(=C2C=CC(=Nc3ccc(S(=O)(=O)O)cc3)C=C2)c2ccc(Nc3ccc(S(=O)(=O)O)cc3)cc2)cc(S(=O)(=O)O)c1N
[2]
  outcome: inactive
[3]
  outcome: inactive
[4]
  outcome: inactive
[5]
  outcome: inactive
[6]
  outcome: inactive
[1]
  outcome: inactive

## O=C1OC2(c3ccccc31)c1cc(I)c(O)c(I)c1Oc1c2cc(I)c(O)c1I
[8]
  AC50: 19.7 µM (active)

## CC(C)[C@@H]1CC[C@@H](C)C[C@H]1O
[4]
  outcome: inactive
[5]
  outcome: inactive
[1]
  outcome: inactive

## NCCN
[2]
  outcome: inactive
[7]
  outcome: inactive

## CCC(C)c1ccccc1O (stereo unspecified)
[1]
  outcome: inactive

## O=C(CCCN1CCC(O)(c2ccc(Cl)cc2)CC1)c1ccc(F)cc1
[1]
  outcome: inactive

## CCCCCCCCCCCC(=O)O
[1]
  outcome: inactive

## O=C(O)c1cccc(C(=O)O)n1
[2]
  outcome: inactive
[3]
  outcome: inactive
[6]
  outcome: inactive

## CCCCCCCCCC=CCC1CC(=O)OC1=O (stereo unspecified)
[2]
  outcome: inactive
[3]
  outcome: inactive
[4]
  outcome: inactive
[5]
  outcome: inactive
[6]
  outcome: inactive
[1]
  outcome: inactive

## CCCCC(CC)C(=O)O (stereo unspecified)
[7]
  outcome: inactive

## CCCCCCCCCCCC
[8]
  AC50: 3.51 µM (active)
[7]
  AC50: 7.45 µM (active)

## CCCCc1ccc2ccccc2c1S(=O)(=O)O
[2]
  outcome: inactive
[3]
  outcome: inactive
[4]
  outcome: inactive
[5]
  outcome: inactive
[6]
  outcome: inactive
[1]
  outcome: inactive
[7]
  outcome: inactive

## C[C@]12CC[C@@H]3c4ccc(O)cc4CC[C@H]3[C@@H]1C[C@@H](O)[C@@H]2O
[1]
  AC50: 0.552 µM (active)
PGR (gene 5241)
  AC50: 35.4 µM (active)

## Clc1ccc(Nc2nnc(Cc3ccncc3)c3ccccc23)cc1
PGR (gene 5241)
  outcome: inactive

## CC(O)COc1ccccc1 (stereo unspecified)
[4]
  outcome: inactive
[5]
  outcome: inactive
[1]
  outcome: inactive

## CN(Cc1cnc2nc(N)nc(N)c2n1)c1ccc(C(=O)N[C@@H](CCC(=O)O)C(=O)O)cc1
[2]
  outcome: inactive
[3]
  outcome: inactive
[4]
  outcome: inactive
[5]
  outcome: inactive
[9]
  outcome: inactive
[6]
  outcome: inactive
PGR (gene 5241)
  outcome: inactive

## N=C(N)c1ccc(OCCCCCOc2ccc(C(=N)N)cc2)cc1
[2]
  outcome: inactive

## Cc1[nH]nc2c1N=C(c1ccccc1Cl)c1cc([N+](=O)[O-])ccc1N2
[1]
  outcome: inactive

## c1cnc2c(c1)ccc1cccnc12
[1]
  outcome: inactive

## COc1cc([N+](=O)[O-])ccc1N
[2]
  outcome: inactive
[3]
  outcome: inactive
[4]
  outcome: inactive
[5]
  outcome: inactive
[6]
  outcome: inactive
[1]
  outcome: inactive

## CCc1ccccc1O
[2]
  outcome: inactive
[3]
  outcome: inactive
[6]
  outcome: inactive
[1]
  outcome: inactive

## CCCCCCc1ccc(N)cc1
[2]
  AC50: 67.3 µM (active)
[3]
  AC50: 30.1 µM (active)
[4]
  outcome: inactive
[5]
  outcome: inactive
[6]
  AC50: 21.4 µM (active)
[1]
  AC50: 50 µM (active)

## NCc1cccc(CN)c1
[2]
  outcome: inactive
[3]
  outcome: inactive
[6]
  outcome: inactive
[1]
  outcome: inactive

## O=C1NS(=O)(=O)c2ccccc21
[1]
  outcome: inactive
[8]
  outcome: inactive

## c1cc[nH]c1
PGR (gene 5241)
  outcome: inactive

## CCCCCC(C)OC(=O)COc1ccc(Cl)c2cccnc12 (stereo unspecified)
[2]
  outcome: inactive

## O=C(c1ccccc1)c1ccccc1
[4]
  outcome: inactive
[5]
  outcome: inactive

## C=CC(C)(CCC=C(C)C)OC(C)=O (stereo unspecified)
[2]
  outcome: inactive

## CC(=O)Nc1ccc(O)cc1
[4]
  outcome: inactive
[5]
  outcome: inactive
[1]
  outcome: inactive

## Cc1cc(C(C)(C)C)c(O)c(C(C)(C)C)c1
[1]
  outcome: inactive

## CN(C)CCOC(c1ccccc1)c1ccccc1
[2]
  outcome: inactive
[3]
  outcome: inactive
[4]
  outcome: inactive
[5]
  outcome: inactive
[6]
  outcome: inactive

## CCCCCCCCCCCCOC(=O)c1cc(O)c(O)c(O)c1
[2]
  outcome: inactive
[3]
  AC50: 11.9 µM (active)
[6]
  AC50: 11.9 µM (active)
[1]
  outcome: inactive
[8]
  AC50: 36.9 µM (active)

## Cc1cc(Cc2cc(C)cc(C(C)(C)C)c2O)c(O)c(C(C)(C)C)c1
[2]
  outcome: inactive
[6]
  outcome: inactive
[1]
  outcome: inactive
